The assay relates to CAMKK1. The conditions noted are these: concentration: 1 μM, replicates: in singlicate; n = 1.
For the molecule `Oc1ccc2ncnc(Nc3ccc(OCc4ccccc4)cc3)c2c1` [GI262866], the “%Inh” value came to 0%. For `FC(F)(F)c1ccc(-c2cc(-c3c[nH]nc3-c3ccccn3)ccn2)cc1` [GW599550], the “%Inh” value was determined as 11%. With `CCc1nc(-c2cccc(C)c2)c(-c2ccnc(NC(=O)c3ccccc3)c2)s1` the figure was 4%; with `CN1c2ccc(-c3ccc(C(=O)NCCO)cc3)cc2-c2[nH]ncc2S1(=O)=O`, 22%; with `O=C(c1ccc(-c2cc(-c3c[nH]nc3-c3ccccn3)ccn2)cc1)N1CCCC1` [GW792479], 23%. Consider `COc1ccc(-c2oc3ncnc(N)c3c2-c2ccc(OC)cc2)cc1` [SB-589132], for which the “%Inh” value is 0%. As for `CCc1nc(-c2cccc(N(C)S(=O)(=O)c3ccccc3)c2)c(-c2ccnc(Nc3ccc(N4CCN(C(C)=O)CC4)nc3)n2)s1` [GSK1645895], the “%Inh” value was determined as 30%.

In the case of `Fc1cccc(COc2ccc(Nc3ncnc4cc[nH]c34)cc2Cl)c1`, the “%Inh” value was 11%.

For `Cl.c1ccc(Cn2ncc3cc(Nc4ncnc5ccccc45)ccc32)cc1` [GW273749], the “%Inh” value came to 3%. Turning to `COC(=O)c1cccc(NC(=O)NCCNc2ccnc(Nc3ccc(F)cc3)n2)c1` [GSK1379883], the “%Inh” value is 11%. With `Cl.c1ccc(Cn2ccc3cc(Nc4ncnc5ccccc45)ccc32)cc1` [GW275568] the figure was 16%; with `COc1ccc(Nc2nccc(N3CCC(NC(=O)c4cccc(NC(C)=O)c4)C3)n2)cc1` (stereo not shown) [GSK1379732], 0%; with `Nc1nccc2scc(-c3ccc4c(c3)CCN4C(=O)Cc3cc(F)ccc3F)c12` [GSK2587663], 5%.

For the origin of these results see article PMC5540273 (PLoS ONE, 2017).
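Note: KINOMEscan kinase panel screen.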
